From article PMC8384837, “Expanding the binding specificity for RNA recognition by a PUF domain”

Biological target: PUM1 PUF domain R3-GWL (Homo sapiens, UniProt Q14671 828-1176, C935G;R936W;Q939L)
Test: yeast three-hybrid, YBZ-1, SC-Leu-His + 0.5 mM 3-AT, 4 days
Conditions: tags: N-Gal4 AD-HA kept; label: inside an RPR1-promoter hybrid RNA with tandem MS2 sites; ssRNA
How it was run: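 Pumilio-1 PUF domain libraries, randomized at the three base-contacting residues of each repeat, were co-expressed with matching RNA elements from a centromeric plasmid in strain YBZ-1, which carries a LexA–MS2 coat fusion and a HIS3 reporter. Transformants grew for four days on SC-Leu (input) or on SC-Leu-His + 0.5 mM 3-AT (selection), and the repeat regions were PCR-amplified and Illumina-sequenced. The interaction score is the log change in variant frequency from input to selection. That logarithm is base 2, with a pseudocount of 1 where a variant was absent.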

Sequence	binding signal
GGCUAGAACUAGUGGAUCCCCCGGCGCCCGGCGGCUCGAGCCCGGGUAAGUGUAAUUAGUCUGCAUGCCGCCGGGCGCCAUGCCUGCAGGUCGACUCUAGAAAACAUG	3.82 log2 enrichment (interaction score)
GGCUAGAACUAGUGGAUCCCCCGGCGCCCGGCGGCUCGAGCCCGGGUAAGUGUAAGUAGUCUGCAUGCCGCCGGGCGCCAUGCCUGCAGGUCGACUCUAGAAAACAUG	1.08 log2 enrichment (interaction score)
GGCUAGAACUAGUGGAUCCCCCGGCGCCCGGCGGCUCGAGCCCGGGUAAGUGUAAAUAGUCUGCAUGCCGCCGGGCGCCAUGCCUGCAGGUCGACUCUAGAAAACAUG	3.81 log2 enrichment (interaction score)
